TRPML1 agonist = qHTS for Agonists of the Human Mucolipin Transient Receptor Potential 1 (TRPML1); Mucolipin-1 (Homo sapiens), Q9GZU1; TRPML1-expressing cells, Ca2+ dye fluorescence, FDSS; activation, % (no concentration beside the values); 0.12% of 410,000 active; AID 624414, 2012; in the data active means activation above about 50%; inconclusive means mostly about 30% to 49%
Target sequence (Q9GZU1 whole entry, looked up): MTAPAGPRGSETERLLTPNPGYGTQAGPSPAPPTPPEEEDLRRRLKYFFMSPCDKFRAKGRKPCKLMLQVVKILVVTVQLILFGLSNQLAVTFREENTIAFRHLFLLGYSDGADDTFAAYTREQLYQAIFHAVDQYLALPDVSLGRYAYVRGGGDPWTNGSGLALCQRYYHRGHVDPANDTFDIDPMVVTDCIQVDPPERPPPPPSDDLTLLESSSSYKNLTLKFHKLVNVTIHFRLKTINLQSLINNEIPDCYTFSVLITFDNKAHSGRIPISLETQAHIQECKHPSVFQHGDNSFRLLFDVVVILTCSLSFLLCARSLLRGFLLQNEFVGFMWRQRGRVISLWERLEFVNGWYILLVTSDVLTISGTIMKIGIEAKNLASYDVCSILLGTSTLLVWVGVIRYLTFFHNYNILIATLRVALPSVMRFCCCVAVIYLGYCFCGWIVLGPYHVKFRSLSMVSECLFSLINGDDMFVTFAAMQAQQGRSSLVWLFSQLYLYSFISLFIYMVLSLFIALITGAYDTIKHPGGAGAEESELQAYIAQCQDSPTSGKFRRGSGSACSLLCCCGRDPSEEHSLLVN
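TRPML1-DL cells, Tet-induced overnight (~16 h, 37 degrees C), loaded 45-90 min at room temperature with Ca8 no-wash calcium dye plus quencher. FDSS fluorescence: 10 s baseline, compound pin-transfer, 110 s agonist read, then EC80 54-4 (4uM final) and 110 s antagonist read.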
TRPML1 blocker = qHTS for Inhibitors of the Human Mucolipin Transient Receptor Potential 1 (TRPML1). Mucolipin-1 (Homo sapiens), Q9GZU1. TRPML1-inducible cells, Ca2+ dye fluorescence, FDSS; hits give low values; inhibition of EC80 agonist-evoked calcium signal. activity change, negative = inhibition, % (concentration not given with the values). 0.02% of 390,000 active. AID 624415, 2012; in the data active means activity change below about -50%; inconclusive means between about -30% and that limit;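 further: stimulus is agonist 54-4 at its EC80 concentration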
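TRPML1-DL cells, Tet-induced overnight (~16 h, 37 °C) at 1,500 cells/well, were loaded with Ca8 no-wash dye plus quencher for 45-90 min at room temperature. Compounds were pinned during FDSS kinetic reading; agonist 54-4 at EC80 (4 uM final) then added.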
D3 ag = qHTS of D3 Dopamine Receptor Agonist: qHTS; D(3) dopamine receptor (Homo sapiens), P35462; D3R DiscoveRx beta-arrestin cells, luminescence, 90 min; max activation, %; 0.58% of 410,000 active; in the data active means max activation above about 30%
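Cells at 1500/well, incubated overnight, then treated with pinned compounds (dopamine as control) for 90 min at 37 degrees C. DiscoveRx reagent added for 30 - 60 minutes at room temperature; luminescence read.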
D3 antag = qHTS of D3 Dopamine Receptor Antagonist: qHTS; max response, negative = inhibition, %; D(3) dopamine receptor (Homo sapiens), P35462; 2.5% of 360,000 active; AID 652054, 2013; D3R cells, DiscoveRx beta-arrestin luminescence, antagonist mode; hits give low values; in the data active means max response below about -50%; inconclusive means no clear call, values can overlap the other calls
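Cells expressing the human receptor were seeded at 1500 cells/well, incubated overnight at 37 degrees C in 5% CO2, then exposed to library compounds with dopamine controls for 90 minutes at 37 degrees C before luminescent detection.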
Large screens that a line does not name were inactive. Hits are enriched below; roughly 2.9% of the tested compounds scored in any of these assays.

COC(=O)c1ccccc1-c1ccc(/C=N/NC(=O)c2cc3ccccc3o2)o1	none
COC(=O)N1C(=O)[C@@](c2ccccc2)(C2CCCCC2)N1C(=O)OC	D3 antag -54
Cc1ccc(Cl)cc1-n1ncc2c(Nc3ccc4c(c3)OCCO4)ncnc21	none (no result: D3 antag)
CCCCN1CCC(COC(=O)c2cc(Cl)c(N)c3c2OCCO3)CC1	D3 antag -108
CC1([N+](=O)[O-])COC2(CCCCC2)OC1	D3 ag 83, D3 antag -50
Cc1ccccc1/C=C/C12NC(=O)CN1c1ccccc1C2(C)C (stereo not given)	D3 ag 31
Cc1ccccc1NC(=O)CSc1nc2nccnc2c(=O)n1CCc1c[nH]c2ccccc12	none (no result: D3 antag)
CCOC(=O)C1=C(C)N(c2ccc(OC)cc2)C(=O)/C1=C\c1cccs1	D3 ag 71.5
CCCN(CCC)c1nc(N)nc(C#N)n1	none (no result: TRPML1 blocker, D3 ag, D3 antag)
O=C1c2ccccc2C(=O)C1c1ccc(O)cc1	none
CSc1nc2n(n1)C(c1cc(Br)ccc1F)C(C(=O)N(C)C)=C(C)N2 (stereo not given)	D3 antag -70
CCC[N+]1(CC#CC(O)(c2ccccc2)C2CCCCC2)CCCCC1 (stereo not given)	D3 antag -54
COc1ccc(N(CC(=O)Nc2c(C)n(C)n(-c3ccccc3)c2=O)S(=O)(=O)c2ccc(C)cc2)cc1OC	D3 antag -111
CC(C)c1ccc(S(=O)(=O)NCc2nc3cccnc3n2Cc2ccc(F)cc2)cc1	none (no result: D3 antag)
Cc1[nH]c(C)c(S(=O)(=O)Nc2cccc(Cl)c2C)c1C(=O)N1CCCC1	D3 antag -65
CCCN1C(=O)C(=O)c2cc(C)ccc21	none
CC1CCC(C(=O)NC(C(=O)OCC(=O)c2ccc(Br)cc2)C(C)C)CC1 (stereo not given)	none (no result: D3 antag)
COc1cccc(CNC(=O)c2c(C)nn(-c3cccc(C)c3)c2-n2cccc2)c1	none (no result: D3 antag)
O=C(C[n+]1ccccc1Br)c1ccc(I)cc1	none (no result: TRPML1 blocker, D3 ag, D3 antag)
CCSc1ccc([C@@H]2[C@H]3C(=O)N(CC)C(=O)[C@H]3[C@]3(C(=O)OC)CCCCN23)cc1OC	D3 ag 63
CC1CCc2c(sc3nnn(CC(=O)Nc4ccccc4Cl)c(=O)c23)C1 (stereo not given)	none (no result: D3 antag)
CC(C)(C)CC(C)(C)c1ccc(O)c(CN2CCN(CCC#N)CC2)c1	none
O=C(C=Cc1ccccc1Cl)c1ccccc1	none
O=C(NCCN1CCN(c2ccccc2F)CC1)c1ccc2nc3ccccc3c(=O)n2c1	D3 antag -58
CC1CCN(CCCNC(=O)c2cc3sccc3n2C)CC1	D3 antag -86
O=C(NNC(=S)NC1CCCCC1)c1sc2ccccc2c1Cl	D3 antag -64
CC(C)CC(=O)Nc1c(C(=O)N2CCN(c3ccccc3F)CC2)oc2ccccc12	none (no result: D3 antag)
CSc1nc(N)c2c3c(sc2n1)CN(C)CC3	D3 antag -52
CN(C)S(=O)(=O)c1ccc(-c2csc(N/N=C/c3ccco3)n2)cc1	none
CC(CN1CCOCC1)OC(=O)c1ccccc1 (stereo not given)	none
COc1cccc(OC)c1OCCN1CCCC1	none
CCCCS(=O)(=O)c1oc(-c2ccc(F)cc2)nc1S(=O)(=O)c1ccccc1	none (no result: D3 antag)
O=C(COc1cc2oc(=O)c3c(c2cc1Cl)CCCC3)N1C[C@H]2C[C@@H](C1)c1cccc(=O)n1C2	D3 antag -58 (no result: TRPML1 agonist, TRPML1 blocker)
CC(C)CC1Nc2ncnc(N3CCCCC3)c2N(Cc2ccccc2)C1=O (stereo not given)	none
Cc1oc(-c2ccc(C(=O)NCc3ccccc3F)cc2)nc1COc1ccccc1	D3 ag 33.9 (no result: D3 antag)
CN(C)CCNc1ncnc2oc(-c3ccccc3)c(-c3ccccc3)c12	D3 antag -61
Cc1ccc(OCC(O)Cn2c(N)nc3c2c(=O)n(C)c(=O)n3C)cc1 (stereo not given)	D3 ag 53
CCNc1nc(SCC(N)=O)nc2sc3c(c12)CCN(C)C3	none
CCn1cc(C(=O)NCC2CCCO2)c(=O)c2cc(S(=O)(=O)N(C)C3CCCCC3)ccc21 (stereo not given)	D3 antag -51.9
Cc1cc2ccccc2n1-c1ccc(C(=O)N2CCC(C(=O)NCc3ccc(Cl)cc3)CC2)s1	none (no result: D3 antag)
C1=C(c2ccccc2)CCN(c2nc3ccccc3n3cnnc23)C1	D3 antag -70
C=C1CC(COc2ccc3c(C)c(Cl)c(=O)oc3c2)(c2ccccc2)OC1=O (stereo not given)	D3 antag -99
CCN1CCCC(NC(=O)c2cc([N+](=O)[O-])ccc2OC)C1 (stereo not given)	D3 antag -60
Cc1cc(C)cc(-n2cnc3cc(C(=O)NCCc4ccccc4)ccc32)c1	none (no result: D3 antag)
CCc1cc(SC#N)cc(C)c1NC(=O)CCl	D3 antag -56
CC(=O)N1CCc2c(sc3c2c(=O)n(CCc2ccccc2)c(=O)n3Cc2ccc(F)cc2)C1	none (no result: D3 antag)
CCCn1c(=O)n(-c2ccccc2)c(=O)c2sc3ccccc3c21	none (no result: D3 antag)
N#Cc1c(NC(=O)CN2CCOCC2)oc(-c2ccccc2)c1-c1ccccc1	D3 antag -59
COc1ccccc1OCCNC1CCCC1	D3 antag -76
CC(C)=CCC1C(=O)N(c2ccccc2)N(c2ccccc2)C1=O	none (no result: TRPML1 agonist, TRPML1 blocker, D3 antag)
CCOC(=O)N1CCN(C(=O)c2cnn3c(C)c(Cc4ccc(C)cc4)c(C)nc23)CC1	none
O=c1c2cc(NC(=S)NCCCN3CCC(Cc4ccccc4)CC3)ccc2nc2n1CCCCC2	D3 antag -94
CCN1CCN(c2nc(Nc3ccc(OC)cc3)nc(N)c2[N+](=O)[O-])CC1	D3 antag -54
CC(N=Cc1cc([N+](=O)[O-])ccc1O)c1ccccc1 (stereo not given)	D3 antag -52
C(CNC1C2CC3CC(C2)CC1C3)CN1CCOCC1 (stereo not given)	none
COc1ccc(OCCCCN(C)Cc2ccccc2)cc1	none
CNc1nc(NCc2ccccc2)c2sccc2n1	TRPML1 agonist inconclusive (no result: TRPML1 blocker)
COc1cccc(NC(=O)Cn2cnc3c(nc4n3CCCCC4)c2=O)c1	none (no result: D3 antag)
O=C(NCCc1ccccc1)c1cnc2sc(N3CCCCCC3)nn2c1=O	none (no result: D3 antag)
COC(=O)c1ccc(SCC(=O)NC2CCCC2)c([N+](=O)[O-])c1	none
